# An excerpt weighted towards active compounds, which were near 9.3% of everything screened.
# ELG1 DNA repair: inhibitors of ELG1-dependent DNA repair in HEK293T cells; AID 504467; hit rate 2.3% among 330,000; HEK293T ELG1-luciferase reporter, luminescence, 16 h; DNA damage induced by 5-fluorouridine; Potency, µM (top dose mostly 46.1 µM), for inactives: at the top dose activity change, negative = inhibition, usual class: inhibitors; further: on the % scale 0 is the no-effect control and ±100 the full control effect; nearly all actives have a fitted effect of over 55% in size
#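 Reporter activity after DNA damage by 5-fluorouridine is monitored. Compound-treated cells incubate 16 hr at 37 °C, then ONE-Glo is added for 30 min before luminescence reading.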
# FLuc modulator: counter-screen for miR-21 project: firefly luciferase inhibitors or activators; purified FLuc, Km substrates, luminescence inhibition; AID 588342; hit rate 6.9% among 360,000; Potency, µM (highest dose often 57.5 µM), inactives show at the highest dose activity change, negative = inhibition, usual class: inhibitors; P08659;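 further: plate controls were vehicle for no effect and reference inhibitor for full effect; nearly all actives have a fitted effect of over 55% in size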
#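 Purified P. pyralis luciferase (10nM final) with 10uM D-luciferin and 10uM ATP (Km levels) in 50mM Tris acetate pH 7.5, 10mM Mg acetate, 0.01% Tween-20, 0.05% BSA; qHTS 6-point titration, ~60 µM downward; luminescence read.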
# ELG1 genotoxic: genotoxicity induction in ELG1-luciferase HEK293T cells; HEK293T ELG1-luciferase reporter, luminescence, 16 h; Potency, µM (series often up to 46 µM), for the others: top-dose activity change, positive = activation, hits mostly activators; hit rate 1.3% among 330,000; further: % of control where 0% means no effect; nearly all actives have a fitted effect of over 60% in size
#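 HEK293T cells expressing luciferase-tagged ELG1 were treated with compound or DMSO for 16 hr at 37°C. Luciferase activity was then read after 30 min with ONE-Glo at room temperature; rising signal flags genetic stress.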
# Rab9 prom act: activates the Rab9 promoter | Huh7 Rab9 promoter-luciferase reporter, luminescence, 24 h | Potency, µM (series often up to 9.22 µM), inactives show top-dose activation, negative = inhibition, actives largely listed as activators | hit rate 2.8% among 320,000; further: % of control where 0% means no effect; nearly all actives have a fitted effect of over 60% in size
#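 Measured in stably transfected Huh7 cells bearing a Rab9 promoter–luciferase construct: 24 h compound treatment at 37 °C, followed by luminescence detection.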
# NPC1 prom act: activators of NPC1 promoter; Huh7 NPC1 promoter luciferase reporter, 24 h; hit rate 2.4% among 320,000; Potency, µM (highest dose often 9.22 µM), without a hit: top-dose activation, most hits filed as activators; further: % of control where 0% means no effect; nearly all actives have a fitted effect of over 60% in size
#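 In 1536-well qHTS, Huh7 cells harboring an NPC1 promoter–luciferase construct received compound for 24 h; activation was quantified by luminescence following luciferase reagent addition.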
# SMN2 splice up: SMN2 splice variant enhancement; HEK293 SMN2-luciferase splicing reporter, luminescence, 30-36 h; Potency, µM (series often up to 46.1 µM), without a hit: at the highest dose activity change, positive = activation, hits mostly activators; hit rate 2.8% among 210,000; further: % of control where 0% means no effect; nearly all actives have a fitted effect of over 55% in size
#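 HEK293 cells carry an SMN2 minigene-luciferase reporter in which exon 7 inclusion puts luciferase in frame. Cells were seeded at 2000 cells/well, attached for 10-12 hours, then exposed to compounds for 30-36 hours at 37C before ONE-Glo luminescence.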
# * hit, by the source's call; ? = inconclusive; · = no result shown; [ ] = remark or other dose. The call rests on the fitted dose curve; in most records, active means well fitted curve in the direction sought with a large enough effect; inconclusive means small, poorly fitted or top-dose-only effect, or another doubt; inactive means no such curve, though single readings can be large; an effect the other way counts as inactive or inconclusive. Potency means the concentration at half of the fitted maximal effect.
SMILES,ELG1 DNA repair,FLuc modulator,ELG1 genotoxic,Rab9 prom act,NPC1 prom act,SMN2 splice up
O=C1NC(=O)/C(=C\c2ccc(OCc3cnc(Cl)s3)cc2)S1,13%,?,6%,-3%,17%,15%
CC(C)OC(=O)/C(=C/c1ccc2c(c1)c1ccccc1n2C)NC(=O)c1ccccc1,21µM*,-7%,-1%,2%,13%,1%
Cc1ccccc1OCC(=O)Nc1ccc(S(=O)(=O)N2CCCC2)cc1,-17%,3%,4%,2%,-3%,·
CN(C(=O)c1ccno1)c1nnc(-c2ccccn2)s1,?,15µM*,14%,5%,12%,-1%
Cc1nn(CC(=O)NCCCN2CCCCC2C)c(=O)c2cccn12 (stereo unspecified),2%,1%,1%,-4%,0%,·
O=C(CC(Nc1ccc(Cl)cc1)C(=O)O)c1ccccc1 (stereo unspecified),?,1.7µM*,16µM*,2.2µM*,2.8µM*,18µM*
COc1cc(/C=C2/SC(=Nc3ccc(O)cc3)NC2=O)cc(OC)c1O,16%,2%,17%,15%,-21%,-4%
Cc1c(/C=N/NC(=O)c2cccnc2)c2ccccn2c1C(=O)c1ccc(F)cc1,18µM*,15µM*,-11%,-3%,-2%,-24%
CC1CCN(C(=O)CN2C(=O)NC3(CCCCCC3)C2=O)CC1,27%,4%,-1%,2%,-5%,·
CCOc1ccc(S(=O)(=O)n2ccc(C)n2)cc1,2%,-1%,-2%,5%,5%,·
Nc1cc(-c2cccc([N+](=O)[O-])c2)[nH]n1,-1%,2%,-3%,1%,0%,10%
COc1cc2c(cc1OC)C(c1ccc(-c3ccc(Cl)cc3Cl)o1)=NCC2,?,15µM*,-13%,-4%,-8%,-20%
CSC(=S)N/N=C/c1ccc(N(C)C)cc1,?,2.7µM*,?,23%,11%,28%
O=C(O)c1ccccc1NC(=O)C1C2C=CC(C2)C1C(=O)O (stereo unspecified),-1%,0%,-5%,-4%,2%,·
Cc1ccc(C2=Nc3ccccc3N=C(C(Cl)Cl)C2)cc1,?,9.5µM*,?,3.2µM*,3.2µM*,-67%
Oc1cccc(/C=N/c2c(-c3ccco3)nc3ccccn23)c1,?,6µM*,?,?,?,24%
Cc1ccc(CCNC(=O)C2CCN(S(=O)(=O)c3ccc4c(c3)oc(=O)n4C)CC2)cc1,0%,2%,0%,-4%,-3%,·
CCOC(=O)N/N=C\c1ccccc1OC/C=C/c1ccccc1,?,4.3µM*,?,24%,?,·
Cc1c(N=C2C=C(Br)C(=O)C(Br)=C2)c(=O)n(-c2ccccc2)n1C,?,15µM*,1%,23%,2%,-3%
Cc1ccc(C(=O)N(C)c2nnc(-c3ccncc3)s2)cc1,?,17µM*,13%,?,?,30%
CCN1C(=O)S/C(=C/c2ccc(Sc3nc4ccccc4[nH]3)o2)C1=O,12µM*,-5%,-1%,-1%,-2%,-39%
CN(C(=O)c1ccc(NC(=O)Cc2ccc([N+](=O)[O-])cc2)cc1)C1CC1,-11%,·,1%,·,·,·
COc1ccc(C(=O)NCCN2CCOCC2)c(OC)c1,-20%,-2%,-1%,3%,-4%,11%
COc1ccc(C(=O)Nc2ccc3ccccc3c2)c(OC)c1,?,0.85µM*,2.1µM*,?,3.5µM*,·
COc1ccc2c(c1)c(C(C)=O)c(C)n2-c1ccccc1,?,4%,-15%,1%,-1%,8%
O=C(Nc1ccc(CN2CCOCC2)cc1)c1cccc(F)c1,?,9.5µM*,16µM*,2.8µM*,2.8µM*,13µM*
CCn1cc(C(=O)O)c(=O)c2cc(Br)ccc21,13%,2%,-2%,-8%,1%,2%
COc1ccc(C2CC(C(F)(F)F)n3ncc(C(=O)Nc4cccc(O)c4)c3N2)cc1OC (stereo unspecified),15µM*,-5%,-8%,-13%,-5%,-3%
